Screening results deposited in PubChem by several laboratories.
In the library only some 4% were active in any assay of this set; here they are far more common.
Mtb UGM inh = M. tuberculosis UGM enzyme inhibitors, primary screen, biochemical, fluorescence polarization, single point; AID 504406, 2011; UDP-galactopyranose mutase (Mycobacterium tuberculosis (strain ATCC 25618 / H37Rv)), …; hit rate 0.06% among 320,000; inhibition, % at 10 µM; purified UGM, fluorescence polarization probe displacement; in the data active = inhibition above about 10%, passing the limit was not always enough
Mtb betalactam = beta-lactam sensitization of Mtb H37Rv, H37Rv. M. tuberculosis H37Rv growth with meropenem, percent inhibition. inhibition, % at 25 µM. hit rate 0.27% among 330,000. AID 434955, 2010; call rule not given here;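 also: growth measured after seven days incubation then overnight dye step; 0% = bacteria only wells and 100% = bacteria with antibiotic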
GDH-TPI counter-1 = GDH-TPI coupling enzyme inhibitors, primary screen, artefact control for M. tuberculosis FBA inhibitor project, biochemical, absorbance, full deck; GDH-TPI coupled enzyme counterscreen, NADH absorbance; inhibition, % at 4.8 µM; hit rate 1.2% among 360,000; in the data active = inhibition above about 30%;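 also: 0% = DMSO wells and 100% = wells lacking the enzyme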
RecA splice inh = Mtb RecA intein splicing inhibitors, primary screen, biochemical, fluorescence, HTS; Protein RecA (Mycobacterium tuberculosis (strain ATCC 25618 / H37Rv)), P9WHJ3; cell-free RecA intein splicing; inhibition, % (test concentration not listed); hit rate 0.75% among 290,000; AID 2221, 2009; in the data active = inhibition above about 30%;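 also: 0% = vehicle wells and 100% = reference inhibitor control wells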
Target sequence (P9WHJ3 whole entry, looked up, canonical isoform): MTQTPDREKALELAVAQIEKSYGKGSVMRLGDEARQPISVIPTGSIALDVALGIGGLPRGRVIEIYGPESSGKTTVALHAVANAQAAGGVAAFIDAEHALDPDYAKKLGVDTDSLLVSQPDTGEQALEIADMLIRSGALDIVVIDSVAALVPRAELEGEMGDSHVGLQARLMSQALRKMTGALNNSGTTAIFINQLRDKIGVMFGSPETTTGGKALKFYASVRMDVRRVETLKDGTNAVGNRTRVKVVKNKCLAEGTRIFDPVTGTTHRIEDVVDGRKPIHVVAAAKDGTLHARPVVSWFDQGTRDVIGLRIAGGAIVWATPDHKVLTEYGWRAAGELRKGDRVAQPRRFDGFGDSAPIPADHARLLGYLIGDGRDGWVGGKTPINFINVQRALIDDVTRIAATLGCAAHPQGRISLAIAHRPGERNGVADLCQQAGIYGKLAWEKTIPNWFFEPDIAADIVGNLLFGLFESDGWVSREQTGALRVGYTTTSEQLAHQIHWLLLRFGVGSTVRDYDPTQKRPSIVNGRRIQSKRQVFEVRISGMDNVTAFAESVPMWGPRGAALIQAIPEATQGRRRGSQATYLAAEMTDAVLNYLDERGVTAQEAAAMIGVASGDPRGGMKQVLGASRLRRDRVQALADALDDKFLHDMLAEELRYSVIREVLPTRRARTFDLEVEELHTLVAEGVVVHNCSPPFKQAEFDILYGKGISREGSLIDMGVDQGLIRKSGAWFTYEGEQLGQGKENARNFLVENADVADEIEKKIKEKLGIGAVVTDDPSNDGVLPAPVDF
FBA Mtb inh = Mtb FBA enzyme inhibitors, primary screen, biochemical, fluorescence, strain H37Rv | Fructose-bisphosphate aldolase (Mycobacterium tuberculosis (strain ATCC 25618 / H37Rv)), … | purified M. tuberculosis FBA, fluorescence read-out | inhibition, % at 1 µM | hit rate 2.3% among 360,000 | AID 588726, 2011;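 also: 0% = vehicle and 100% = reference inhibitor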
Rv3671c inh = Rv3671c serine protease inhibitors, primary screen, biochemical, fluorescence polarization, M. tuberculosis H37Rv; inhibition, % at 5.96 µM; AID 2606, 2010; P9WHR9; hit rate 0.048% among 320,000; in the data active = inhibition above about 38%;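 also: extracellular domain of Rv3671c used as enzyme; 0% = enzyme with DMSO and 100% = no enzyme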
Mtb FBA inh conf = M. tuberculosis aldolase blockers, biochemical, fluorescence, strain H37Rv, confirmation | hit rate 78% among 5,600 | inhibition, % at 1 µM | purified M. tuberculosis FBA, fluorescence read-out | shares compounds with FBA Mtb inh | AID 651616, 2012;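 also: 0% = vehicle wells and 100% = reference inhibitor wells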
GDH-TPI counter-2 = GDH-TPI coupling enzyme inhibitors, artefact control for M. tuberculosis FBA inhibitor project, biochemical, fluorescence, high throughput. GDH-TPI coupled enzyme counterscreen. hit rate 81% among 5,600. inhibition, % at 1 µM. AID 652141, 2013. shares compounds with FBA Mtb inh; in the data active = inhibition above about 10%
GDH-TPI dose = GDH-TPI coupling enzyme inhibitors, dose response, artefact control for M. tuberculosis FBA inhibitor project, biochemical, fluorescence, IC50; shares compounds with FBA Mtb inh; GDH-TPI coupled enzyme assay, artifact counterscreen; IC50, µM; hit rate 79% among 170; AID 652145, 2013; call rule not given here
Active calls of the source: *; . = no result given; + = active, no number. Rule as the data show it, unless noted: active = inhibition above about 27%; inactive = the rest.

SMILES	Mtb UGM inh	Mtb betalactam	GDH-TPI counter-1	RecA splice inh	FBA Mtb inh	Rv3671c inh	Mtb FBA inh conf	GDH-TPI counter-2	others
O=C(O)CCCc1ccc2ccc3cccc4ccc1c2c34	-3	78	35*	2	56*	-2	+	+
O=C(c1cc2c(=O)n3ccccc3nc2s1)N1CCN(Cc2ccc3c(c2)OCO3)CC1	1	-7	10	-10	96*	2	22	-6	GDH-TPI dose=2.3*
COc1ccc(CC2=NCCc3cc(OC)c(OC)cc32)cc1OC	.	.	17	.	94*	.	+	157*
c1ccc2[nH]c(-c3ccncc3)nc2c1	-5	6	3	.	30*	-2	+	179*
Cc1ccccc1CC(=O)NC1CCN(Cc2ccccc2)CC1	3	1	6	1	1	-7	.	.
COC(=O)c1ccc(-c2ccc(/C=N/NC(=O)CC3(C)OCCCO3)o2)cc1	-1	10	23	-4	34*	3	+	177*
Cc1sc2ncnc(N3CCC(C(=O)Nc4nnc(CC(C)C)s4)CC3)c2c1C	1	0	-2	0	1	0	.	.
CN(C)CCNC(=O)CCn1nc(-c2ccc(Cl)cc2)ccc1=O	2	-3	3	0	3	0	.	.
NC(=O)c1cc(S(=O)(=O)N2CCN(c3ccc([N+](=O)[O-])cc3)CC2)cs1	4	-5	0	1	-7	-4	.	.
Cc1cc(=O)oc2cc(OCCc3ccccc3)ccc12	4	2	7	6	68*	-8	11	-3	GDH-TPI dose=2.5*
CNC(=S)Nc1cc2oc3ccccc3c2cc1OC	0	5	11	-1	2	.	.	.
COCc1cc(C)nc(NC2CC(C)(C)NC(C)(C)C2)c1C#N	2	-2	7	2	62*	-8	83*	78*
COc1ccc(OCCOc2ccc(/C=C3\C(=N)N4N=C(C)SC4=NC3=O)cc2)cc1	0	8	8	.	4	-9	.	.
Cc1ccc2nc(-c3cccc(SC4CCCCC4)c3)c(NC3CCCCC3)n2c1	.	1	0	.	5	11	.	.
C=C1CCN([C@@H](CC(C)C)C(=O)N2CCCC2)S(=O)(=O)c2ccccc21	0	-5	9	1	0	-1	.	.
O=C(CSc1ncccc1-c1nc2ccccc2[nH]1)NCc1ccco1	-1	-5	2	1	21	0	.	.
CC(=O)O[C@H](COc1c2ccoc2cc2oc(=O)ccc12)C(C)(C)O	0	-1	12	.	45*	8	0	-6
O=C(O)c1ccccc1C(=O)Nn1cnnc1	1	-2	-2	0	1	-1	.	.
CC(OC(=O)c1ccccc1NCc1ccco1)C(=O)Nc1ncc(Cl)cc1Cl (stereo not given)	1	-10	-5	3	57*	-2	9	-7
O=C(Nc1cccc2ccccc12)N1CCN(Cc2ccccc2)CC1	1	11	-13	3	33*	-7	96*	74*
Cc1c(O)ccc2c(CN(C)Cc3ccccc3)cc(=O)oc12	2	-2	16	-3	47*	7	56*	51*
COc1cc2c(cc1O)CC1c3c(cc(O)c(OC)c3-2)CCN1C (stereo not given)	0	0	-11	-5	27*	0	101*	95*
COc1cc(OC)c(NC(=O)C2CCN(S(=O)(=O)c3ccc4c(c3)CC(C)N4C(C)=O)CC2)cc1Cl (stereo not given)	3	-4	2	-4	-2	0	.	.
Cc1sccc1/C=N/NC(=O)c1ccco1	3	-13	28	-2	-1	-3	.	.
COc1ccc(C2=NN(CC(=O)NCC(OC)OC)C(=O)CC2)cc1	-1	2	-1	0	1	3	.	.
SMILES	Mtb UGM inh	Mtb betalactam	GDH-TPI counter-1	RecA splice inh	FBA Mtb inh	Rv3671c inh	Mtb FBA inh conf	GDH-TPI counter-2	others
Cc1ccc(S(=O)(=O)n2cc(CO)c3ccccc32)cc1	.	.	-1	.	2	.	.	.
Oc1cccc(Nc2c3ccccc3nc3ccccc23)c1	3	5	3	3	65*	0	21	18*
CCOc1ccc(NC(=O)NNC(=O)c2ccc3ccccc3c2O)cc1	6	-14	10	-5	40*	5	28*	10	GDH-TPI dose=5.7*
CCn1c(-c2ccco2)nc2ccccc21	2	3	-10	-3	16	-2	.	.
COC(=O)C1=C(c2ccccc2OCc2ccccc2)C[C@@H]2CC[C@H]1N2C(=O)NCCOc1ccccc1Cl	0	2	-6	.	46*	-3	179*	122*
Clc1cncc(Cl)c1NNc1c2ccccc2nc2ccccc12	1	3	3	-32	39*	-4	81*	66*
CCN1CCCC1CNc1ncnc2c1[nH]c1ccc(Cl)cc12 (stereo not given)	0	-18	5	1	10	-2	.	.
Cc1ccc(F)c(NC(=S)Nc2cccc3ccccc23)c1	1	11	7	5	46*	-46	55*	50*
CC1OC(OC2C(Oc3c(-c4ccc(O)cc4)oc4cc(O)cc(O)c4c3=O)OC(COC3O[C@@H](C)[C@H](O)[C@@H](O)C3O)C(O)C2O)C(O)C(O)C1O (stereo not given in full)	4	0	22	-2	-1	-4	.	.
Cc1ccc(-n2nc3ccc(N)cc3n2)cc1C	-1	1	12	-16	27*	-26	15	10	GDH-TPI dose=1.5*
CCCCNc1ccccc1C(=O)OCC(=O)Nc1ccc(S(N)(=O)=O)cc1	-1	46	-11	-2	48*	-36	34*	23*
COc1ccc(O)c(C(=O)CC(=O)c2ccccc2C)c1	0	88	10	11	22	5	.	.
O=C(O)C1=NN(c2cc(Cl)c(S(=O)(=O)O)cc2Cl)C(=O)C1	.	.	13	.	4	.	.	.
